The campaign covered roughly 48,000 compounds. About 13,000 (27%) showed an effect of 50% or more. The list shows a part of the results.

This assay concerns Wolbachia pipientis. Description: Anti-Wolbachia Cell-Based Screen. Type of assay: functional. Also noted: scale not given: in the data most compounds retested in dose-response had high values. The note with it: 5 µM.
For the molecule `N#Cc1ccc(NCC(=O)Nc2ncn(Cc3cccnc3)n2)cc1`, the “Percent Effect” value was 2.258%. The same measure for `Cc1ccc(C2CN(Cc3cnc(-c4ccccn4)s3)CCO2)o1` (stereo not given): 1.384%.

As to `CCn1ncc(Br)c1CN(C)S(=O)(=O)c1ccc(C)cc1`, the “Percent Effect” value is 6.609%. For the molecule `Cc1nc(CN2CCC(N(C)Cc3nnc(C4CC4)n3C)C2)oc1C` (stereo not given), the “Percent Effect” value was 102.1%. The result for `C/C=C(/C)C(=O)NS(=O)(=O)c1ccc(C(F)(F)F)cn1` reads 4.736%; that for `CNC(=O)CCNC(=O)c1cc(Br)c2c(c1)OCCO2`, 13.5%. The result for `Cn1ccc(C(=O)N(CC(F)(F)F)c2cccc(Cl)c2)cc1=O` reads -11.93%; that for `Cn1nccc1-c1cnc2n1CCNC21CCN(C(=O)C2(C)CC2)CC1`, 92.03%; that for `CN(C)c1ncc(-c2c(-c3ccccc3)ncn2C(CO)C(=O)O)cn1` (stereo not given), -11.25%. The same measure for `Cc1cccc(CN2C[C@@H]3CN(C(=O)NC(C)C)C[C@@H]3C2=O)c1`: 0.03785%; for `CCS(=O)(=O)N(C)C(=O)c1cc(C)n(-c2cccc(OC)c2)c1C`: -13.82%.

Turning to `NC(=O)c1cccc(CC2CCN(C(=O)CO)C2)c1` (stereo not given), the “Percent Effect” value came to -21.34%. The result for `NCCn1cc(C(=O)NCc2ccccc2-n2cccn2)nn1` reads -2.966%; that for `Cc1nnc2n1CCN(CCS(=O)(=O)c1ccccc1)C2`, 0.264%. The result for `CC(C)Nc1cc(N2CCC(n3cc(CCO)nn3)CC2)ncn1` reads 96.69%; that for `Cc1occc1C(=O)N1CCC2(CCN(Cc3cccs3)C2)CC1.O=C(O)C(F)(F)F`, -0.4808%. The same measure for `O=S(=O)(c1ccccc1)N1CCCN(CCCn2ccnc2)CC1`: 1.416%; for `CC(CO)NC(=O)c1ccc2[nH]/c(=N\S(C)(=O)=O)sc2c1` (stereo not given): 96.98%; for `CN(C)c1cccc(C(=O)Nc2cnn(CC(N)=O)c2)c1`: -9.995%.

Consider `COc1cc(F)c(C(=O)NCc2cc(C)on2)c(F)c1`, for which the “Percent Effect” value is listed as -19.16%. Turning to `O=C1CCC(c2ccccc2)(c2ccccc2)CN1CCO`, the “Percent Effect” value is given as -6.27%. In the case of `CC(C)N1CCOC[C@H]1c1nc(-c2ccncc2)c[nH]1`, the “Percent Effect” value is 8.176%. Take `CCCS(=O)(=O)N1CCC2(CC(=O)N(c3cnn(C)c3)C2)C1` (stereo not given): the “Percent Effect” value is on record as 9.344%. The same measure for `NC(=O)Cn1cc(NC(=O)NCCN2CCc3ccccc3C2)cn1`: 93.55%. The same measure for `O=C(CCC(=O)N1CCC(c2noc3cc(F)ccc23)CC1)NC1CC1`: 145.4%. The result for `CC(C)c1nc(C2CCCN2C(=O)c2ccc(N(C)C)nn2)no1` (stereo not given) reads 2.138%; that for `CCN(CC(=O)NCCc1nc(C)no1)Cc1ccc(Cl)cc1`, -3.181%. For the molecule `O=C(c1cn(CCN2CCCCC2)nn1)N1CCSCC1`, the “Percent Effect” value is 10.37%.

As for `Cc1ccc(C)c(OC(C)C(=O)Nc2cccnc2)c1` (stereo not given), the “Percent Effect” value is recorded as -35.64%.

On to `O=C(O)C(F)(F)F.c1cncc(-c2ccc3c(c2)C2(CC3)CCN(c3nncs3)CC2)c1`, for which the “Percent Effect” value was determined as 7.623%. The result for `COc1ccc(C2CCCN2C(=O)c2ccc(=O)n(C)c2)cc1OC` (stereo not given) reads -4.846%; that for `Cc1cc(-c2cnn(CCNC(=O)C3CC3)c2C2CC2)on1`, 8.757%.

For the molecule `Cc1cc(-c2cnc(NCc3ccc4c(c3)OCO4)nc2C(C)C)on1`, the “Percent Effect” value amounted to 111.2%.

As for `Cc1cnn(CC2CN(CCS(=O)(=O)c3ccccc3)CCO2)c1` (stereo not given), the “Percent Effect” value was found to be 5.078%. The same measure for `CC(C)NC(=O)N1CCC2(CC(=O)N(c3ccsc3)C2)C1` (stereo not given): 94%; for `COc1ncccc1C(=O)Nc1nc2c(s1)CN(S(=O)(=O)C1CC1)CC2`: -5.987%; for `CCNC(=O)C1(Cc2cc(-c3ccccc3)no2)CCCN(C(C)C)C1` (stereo not given): 86.79%. With `CCc1nc(CN2CCCN(C(=O)COC(C)C)CC2)cs1`, the “Percent Effect” value is listed as 23.5%. Consider `CC(C(=O)N1CCCN(c2ncccc2C#N)CC1)n1cccn1` (stereo not given), for which the “Percent Effect” value was 0.5745%. The same measure for `COCCN1CCC(N(Cc2noc(C3CC3)n2)C(C)=O)C1` (stereo not given): 0.8027%; for `O=S1(=O)C[C@@H]2[C@H](C1)N(Cc1ccc3ccccc3c1)CCN2CC1CC1`: -3.143%. The same measure for `Cc1nc(CC(C)C)sc1C(=O)N1CCC(C2(C)OCCO2)CC1`: 1.957%; for `Cc1nc(CN2CCC(C(=O)O)(n3ccc(C(C)C)n3)CC2)co1`: 99.57%; for `COC(=O)c1cccn1C1CCN(Cc2nc3ccccc3o2)CC1`: 118.1%. The same measure for `CN(C)C(=O)c1ccccc1NCCCOc1cccc(C#N)c1`: -15.07%. As to `COc1ccccc1OCC(=O)Nc1ncccc1C`, the “Percent Effect” value amounted to -10%. `CCc1nccn1-c1cncc(C2CCCN2Cc2cccnc2)n1` (stereo not given): the “Percent Effect” value is given as -2.141%. The result for `Cc1ccc(CNCCN2CCOCC2)o1` reads 131.7%.

Take `CCCNC(=O)c1ccc2c(OC)n(C)nc2c1`: the “Percent Effect” value is -11.42%. `CCNc1ccnc(N2CCN(Cc3ncccc3C)CC2)n1`: the “Percent Effect” value is 0.1311%. As to `CN(C)CC(=O)N1CCCC1c1ccccn1` (stereo not given), the “Percent Effect” value is listed as 98.84%. The result for `CC(C)(C)c1n[nH]c(C2CN(Cc3ncc[nH]3)CCO2)n1` (stereo not given) reads -4.416%. The result for `CC(C)OC(=O)N1CCC(Cc2cccc(C(N)=O)c2)C1` (stereo not given) reads 0.346%; that for `FC(F)(F)c1cc(N2CCc3ncnc(NC4CC4)c3CC2)ncn1`, -22.18%.

With `Cn1c(C(=O)NS(C)(=O)=O)ccc1-c1ccccc1`, the “Percent Effect” value amounted to -9.851%.

With `CCNc1nc(-c2cccnc2)c(-c2ccnc(N3CCOCC3)n2)s1`, the “Percent Effect” value came to 59.36%. The result for `N#Cc1ccc2c(c1)CN(C(=O)C1CC=CC1)C2c1cnco1` (stereo not given) reads -2.479%; that for `CCN(CC)C(=O)CNC(=O)c1cnc(-c2ccccc2)nc1`, 0.8892%; that for `Cc1nc(C2CCCN(C(=O)c3cccc(S(C)(=O)=O)c3)C2)no1` (stereo not given), 8.734%.

Consider `Clc1cncc(NCc2cccc(OCCN3CCOCC3)c2)n1`, for which the “Percent Effect” value is 2.735%. The result for `CCN(CC1CC1)C(=O)NCc1nnc2n1CCC2` reads 96.27%; that for `O=C(NCc1cnc2n1CCN(Cc1nccs1)C2)c1ccno1.O=C(O)C(F)(F)F`, -12.49%; that for `Cn1ncc2c1CCCC2NCc1cccnc1` (stereo not given), 87.53%. On to `CCn1cnnc1C1CCN(C(=O)COc2ccc(Cl)cc2)CC1`, for which the “Percent Effect” value is 6.006%. The result for `O=C1NCCN1C1CCCN(Cc2nnc(-c3ccc(F)cc3)o2)C1` (stereo not given) reads 8.098%. For the molecule `Cc1cnccc1CN(C)C(=O)c1cccc(CCC(C)(C)O)c1`, the “Percent Effect” value is reported as 0.1694%. Take `Cc1ccc(NC(=O)CNC(C)CN2CCCCC2)c(F)c1` (stereo not given): the “Percent Effect” value is 7.732%. For `CC(C)N(C)Cc1cn2c(n1)CN(C(=O)Cc1ccsc1)CC2.O=C(O)C(F)(F)F`, the “Percent Effect” value is on record as -0.9088%.

As for `CNC(=O)CC1CC2(CCNCC2)c2cc(F)ccc21` (stereo not given), the “Percent Effect” value amounted to 95.41%. The result for `N#Cc1ccc(CN2CCCN(CCCn3cncn3)CC2)cc1` reads -13.2%; that for `Cc1nc(CN(C)C(=O)C2CC(=O)N(c3cccc(O)c3)C2)cs1` (stereo not given), -3.806%. The result for `COc1ccc(CCNC(=O)CN2CCOCS2(=O)=O)cc1` reads -7.481%; that for `c1ccc(Cc2noc(-c3ccc(NCC4CCCOC4)nc3)n2)cc1` (stereo not given), 130.1%; that for `CSCC(C)N(C)S(=O)(=O)c1ccc(Cl)cc1C#N` (stereo not given), -5.71%. For the molecule `COCC1CN(c2ncc(F)cn2)Cc2cnn(C)c21.O=C(O)C(F)(F)F.O=C(O)C(F)(F)F` (stereo not given), the “Percent Effect” value was determined as 94.8%.

As for `Cc1ccc(NC2CCN(C(=O)CCCc3ccccn3)CC2)nn1`, the “Percent Effect” value is on record as 17.2%. The result for `CCn1ncnc1C(C)NC(=O)C1CCN(Cc2ccco2)CC1` (stereo not given) reads -16.37%; that for `Cc1cccnc1NCCNC(=O)C1CCN(Cc2ccco2)CC1`, -35.11%. The result for `C=C(C)COc1ccccc1CN1CCCC(C(=O)NCCCO)C1` (stereo not given) reads 100.8%; that for `Cc1nc[nH]c1CN(Cc1ccc(F)cc1)C1CC(C)(C)NC(C)(C)C1`, 102.8%; that for `O=C(NC1CC(=O)N(Cc2cccc(F)c2)C1)c1ccncc1` (stereo not given), 2.208%. As for `CNc1nc2c(c(C(=O)N3CCCC3)n1)CN(Cc1ccco1)CC2`, the “Percent Effect” value was determined as 133.6%.

For the molecule `Nc1nccnc1C(=O)N(Cc1ccccc1O)CC1CCCO1` (stereo not given), the “Percent Effect” value is listed as -11.08%.

Regarding `Cc1cc(NC(=O)CNC(C)(C)c2ccc3c(c2)OCO3)on1`, the “Percent Effect” value was found to be 4.007%. The same measure for `O=C(O)c1ccc(S(=O)(=O)Nc2ccccc2F)c(F)c1`: -2.05%; for `Cn1ncc2ccc(C3CCCN(Cc4ccsc4)C3)nc21` (stereo not given): 178.8%; for `CC(=O)N(C)C(c1cccc(F)c1)c1ccccn1` (stereo not given): 87.32%. The same measure for `COC(=O)c1ccc(NC(=O)CN2CCCCC2C2OCCO2)cc1` (stereo not given): -2.306%. Turning to `NC(=O)CC1CCCCN1C(=O)c1ccc2cc[nH]c2c1` (stereo not given), the “Percent Effect” value is recorded as -8.838%.

On to `Cc1nc(C2CCCN(C(=O)c3cc(C)sc3C)C2)no1` (stereo not given), for which the “Percent Effect” value is listed as -7.599%. The same measure for `CN(CC(=O)N1CCc2[nH]c3ccccc3c2C1)CC1OCCO1`: 105.4%. Regarding `O=C(C1CC=CC1)N1CCC2(CC1)CN(Cc1ccccn1)CCO2`, the “Percent Effect” value was found to be -14.52%. In the case of `COC(=O)c1cccn1C1CCN(C(=O)c2cn[nH]c2C)CC1`, the “Percent Effect” value was 1.064%.

On to `Cc1noc([C@@H]2C[C@@H]3CCN(CC4CC4)C[C@H]3O2)n1.O=C(O)C(F)(F)F`, for which the “Percent Effect” value turned out to be -0.5641%. Regarding `Cc1ccc(CNCc2nnc3n2CCCC3C(F)(F)F)o1` (stereo not given), the “Percent Effect” value turned out to be 18.11%.

Take `CCc1ccc(C(=O)Nc2ccc(CC3CC(=O)NC3=O)cc2)s1` (stereo not given): the “Percent Effect” value is reported as -2.558%.

`O=C(c1cc(C2CC2)[nH]n1)N1CCN(Cc2ccc(Cl)cc2)CC1`: the “Percent Effect” value is recorded as 91.65%.

Consider `CC(C)CCOc1ccc(C(C)NC(=O)Cn2cccnc2=O)cc1` (stereo not given), for which the “Percent Effect” value was -2.548%. The result for `CN(C)CC(=O)N1C[C@H]2CCC[C@@]2(COc2ccccn2)C1.O=C(O)C(F)(F)F` reads -2.413%; that for `Cc1cnn(CC2CN(CCCS(=O)(=O)N(C)C)CCO2)c1` (stereo not given), 6.483%; that for `Cc1cc(-c2cnn(CCNC(=O)c3cc[nH]n3)c2C2CC2)on1`, 115.4%. The same measure for `Cc1cccc(CS(=O)(=O)c2nnc([C@@H](N)Cc3ccccc3)o2)c1.Cl`: 119.9%; for `N#Cc1ccc(C(=O)N2C[C@H](OCc3cccnc3)[C@H]3COC[C@H]32)cc1`: 101.1%; for `Cc1occc1C(=O)N1CCO[C@H]2[C@H](OCc3cccnc3)CC[C@@H]21.O=C(O)C(F)(F)F`: 4.513%. As to `COc1cccc(C(C)N2CCN(S(=O)(=O)CCCF)CC2)c1` (stereo not given), the “Percent Effect” value was 11.55%.

`Cc1nn(C)c(N(C)C)c1CNCc1cccnc1-n1cncn1.Cl`: the “Percent Effect” value is 6.556%. As for `Cc1cnn(C2CCCN(C(=O)Cc3cn4ccccc4n3)C2)c1` (stereo not given), the “Percent Effect” value is on record as 14.59%. Regarding `CN(Cc1ccco1)C(=O)Nc1ccc(=O)n(C)c1`, the “Percent Effect” value was 2.905%.

Regarding `Cc1ccccc1CS(=O)(=O)Cc1nc(C2CC2)no1`, the “Percent Effect” value is -6.253%. The result for `Cc1ccc(CN2C[C@@H]3CCCO[C@@H]3[C@H](NS(C)(=O)=O)C2)o1.O=C(O)C(F)(F)F` reads -4.883%.
